PubChem BioAssay
Calls of active or inactive are those of the source.

How the values were obtained:
[1] = target: Albumin (Bos taurus) (UniProt P02769); test: compounds binding labelled BSA control protein – biochemical, small-molecule microarray, Alexa647 label, 635/667 nm fluorescence, artefact control for SMM control protein annotation, profiling panel (AID 1118); conditions: BSA-A647 binding, fluorescence 635 nm, higher = more signal;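 also: score merges 667 nm emission intensity and signal-to-noise per printed compound spot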
Albumin (Bos taurus), sequence (P02769 whole entry, looked up): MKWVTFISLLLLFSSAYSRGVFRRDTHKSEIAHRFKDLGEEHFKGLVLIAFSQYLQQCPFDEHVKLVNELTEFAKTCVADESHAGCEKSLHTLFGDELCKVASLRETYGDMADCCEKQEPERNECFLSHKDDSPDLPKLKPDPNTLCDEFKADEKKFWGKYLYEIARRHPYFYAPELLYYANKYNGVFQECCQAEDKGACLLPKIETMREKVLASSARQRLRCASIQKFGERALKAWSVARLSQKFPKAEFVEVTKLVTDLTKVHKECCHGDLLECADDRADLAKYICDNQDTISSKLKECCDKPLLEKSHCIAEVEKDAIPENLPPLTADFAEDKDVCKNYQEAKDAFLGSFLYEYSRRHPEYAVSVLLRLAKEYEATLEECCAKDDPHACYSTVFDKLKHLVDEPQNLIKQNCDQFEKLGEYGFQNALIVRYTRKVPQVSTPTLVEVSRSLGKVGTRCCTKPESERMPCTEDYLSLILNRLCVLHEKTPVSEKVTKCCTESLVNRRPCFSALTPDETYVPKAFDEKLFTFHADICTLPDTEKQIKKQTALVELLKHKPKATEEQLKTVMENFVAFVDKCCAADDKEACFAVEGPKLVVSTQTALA

[2] = probe aXIP binding to arrayed compounds – biochemical, NeuroSMM set, 635/667 nm fluorescence, primary screen (AID 1119); conditions: small-molecule microarray, higher = more signal, called active from +8 up or from −8 down;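 also: probe is the protein aXip251-270 applied at 1 µg/mL to compound-printed slides; binding of probe to printed compounds measured as 667 nm fluorescence plus signal to noise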
[3] = probe aNOTCH3 binding on compound microarray – biochemical, small-molecule microarray, 635/667 nm fluorescence, primary screen (AID 1120); conditions: higher = more signal;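 also: probe is a biotin-tagged antibody raised against NOTCH3 rather than NOTCH3 protein; score merges spot fluorescence near 667 nm with spot signal to noise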
[4] = probe aNOTCH2 binding on compound microarray – biochemical, small-molecule microarray, 635/667 nm fluorescence, primary screen (AID 1121); conditions: higher = more signal;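 also: score merges feature fluorescence read at 667 nm with its signal to noise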
[5] = target: Carbonic anhydrase 2 (Homo sapiens) (UniProt P00918); test: compounds binding carbonic anhydrase 2 – biochemical, small-molecule microarray, Alexa647-labelled CAII, profiling panel (AID 1122); conditions: CAII-A647 binding fluorescence, higher = more signal
[6] = COS7 lysate on small-molecule microarray, probe aHis, 635 nm (AID 1123); conditions: COS7 cell lysate, fluorescence, higher = more signal;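 also: z-score combines 667nm fluorescence intensity with signal-to-noise per printed compound spot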
[7] = probe aLAP1 signal on lysate-treated microarray – cell lysate, small-molecule microarray, COS7 lysate, primary screen (AID 1124); conditions: probe aLAP1, fluorescence, higher = more signal;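 also: lysate comes from COS7 cells expressing LAP1 and is applied at 0.3 µg/mL; score merges spot fluorescence near 667 nm with signal-to-noise over triplicate slides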
[8] = tested on: Sam68 (KHDRBS1); test: compounds binding KHDRBS1 protein – biochemical, small-molecule microarray, 635 nm fluorescence, primary screen (AID 1125); conditions: higher = more signal;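 also: score merges 667 nm channel intensity with signal to noise over triplicate slides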
[9] = tested on: Chordin-like protein 2 (CHRDL2); test: compounds binding chordin-like 2 – biochemical, small-molecule microarray, 635 nm fluorescence, primary screen (AID 1126); conditions: fluorescence 635 nm, higher = more signal;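 also: printed compound slides probed with Chrdl2 protein at 4 µg/mL for 1 h at 4 C; score merges 667 nm emission intensity with signal to noise over three replicate slides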
[10] = target: Concanavalin-A (Canavalia ensiformis) (UniProt P02866); test: compounds binding concanavalin A lectin – biochemical, small-molecule microarray, Alexa647 label, 635 nm, artefact control for SMM control protein annotation, primary screen (AID 1127); conditions: ConA-A647 binding fluorescence, higher = more signal;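 also: z combines 667 nm emission intensity with signal-to-noise across three replicate slides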
Concanavalin-A (Canavalia ensiformis), sequence (P02866 whole entry, looked up): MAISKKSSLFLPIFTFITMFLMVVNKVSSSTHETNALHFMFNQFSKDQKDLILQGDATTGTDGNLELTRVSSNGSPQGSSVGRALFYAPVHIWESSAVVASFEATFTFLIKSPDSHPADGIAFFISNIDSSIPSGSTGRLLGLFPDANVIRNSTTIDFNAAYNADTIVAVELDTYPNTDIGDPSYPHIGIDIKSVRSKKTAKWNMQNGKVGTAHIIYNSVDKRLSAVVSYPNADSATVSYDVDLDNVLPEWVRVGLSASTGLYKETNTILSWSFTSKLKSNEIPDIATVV

[11] = compounds binding Alexa647 anti-His antibody – biochemical, small-molecule microarray, 635 nm fluorescence, artefact control for SMM control protein annotation, primary screen (AID 1128); conditions: higher = more signal;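 also: score merges feature fluorescence with signal-to-noise for each printed compound spot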
[12] = tested on: Human papillomavirus type 1a E7 protein (residues 1-88); test: HPV1a E7 small-molecule binders, primary screen, biochemical, small-molecule microarray, residues 1-88, 635 nm (AID 1129); conditions: small-molecule microarray binding, fluorescence 635 nm; higher = more signal
[13] = target: Focal adhesion kinase 1 (Homo sapiens) (UniProt Q05397); test: PTK2 protein binding on printed compound slides – biochemical, small-molecule microarray, 635/667 nm fluorescence, BSA, DTT, primary screen (AID 1130); conditions: 635 nm fluorescence, higher = more signal;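 also: composite of spot emission at 667 nm and signal to noise over triplicate slides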
Focal adhesion kinase 1 (Homo sapiens), sequence (Q05397 whole entry, looked up): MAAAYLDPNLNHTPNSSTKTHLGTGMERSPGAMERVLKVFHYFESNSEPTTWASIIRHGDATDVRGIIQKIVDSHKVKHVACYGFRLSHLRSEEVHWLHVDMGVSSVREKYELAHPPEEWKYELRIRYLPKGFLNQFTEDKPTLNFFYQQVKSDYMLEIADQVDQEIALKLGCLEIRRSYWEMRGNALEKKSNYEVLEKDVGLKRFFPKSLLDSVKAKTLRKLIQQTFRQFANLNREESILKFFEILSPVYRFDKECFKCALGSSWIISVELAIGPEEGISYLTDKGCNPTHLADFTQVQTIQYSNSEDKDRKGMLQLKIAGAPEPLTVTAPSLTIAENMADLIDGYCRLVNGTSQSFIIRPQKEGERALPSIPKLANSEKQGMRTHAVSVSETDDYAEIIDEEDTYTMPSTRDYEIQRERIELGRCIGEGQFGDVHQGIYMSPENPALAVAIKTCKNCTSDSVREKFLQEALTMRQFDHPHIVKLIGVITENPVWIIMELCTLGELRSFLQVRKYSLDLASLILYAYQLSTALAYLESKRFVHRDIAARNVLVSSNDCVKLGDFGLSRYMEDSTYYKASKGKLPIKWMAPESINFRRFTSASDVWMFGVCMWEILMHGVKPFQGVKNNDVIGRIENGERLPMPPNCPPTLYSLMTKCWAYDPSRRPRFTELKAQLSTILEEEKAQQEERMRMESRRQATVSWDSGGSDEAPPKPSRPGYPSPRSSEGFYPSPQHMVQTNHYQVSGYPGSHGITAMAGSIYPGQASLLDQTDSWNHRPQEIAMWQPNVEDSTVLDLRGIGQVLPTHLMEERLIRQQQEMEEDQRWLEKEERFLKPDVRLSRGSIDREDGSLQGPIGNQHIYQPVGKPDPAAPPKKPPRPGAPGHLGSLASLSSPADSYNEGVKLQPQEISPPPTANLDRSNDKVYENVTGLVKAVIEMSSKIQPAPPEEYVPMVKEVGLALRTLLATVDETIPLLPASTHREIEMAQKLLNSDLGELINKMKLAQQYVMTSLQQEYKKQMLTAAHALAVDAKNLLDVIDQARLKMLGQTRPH

[14] = tested on: Fibrinogen (Alexa647-labelled); test: Alexa647-fibrinogen binding to printed small molecules – biochemical, small-molecule microarray, 635/667 nm fluorescence, artefact control for SMM control-protein annotation, profiling panel (AID 1131); conditions: fibrinogen-A647 binding fluorescence, higher = more signal;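 also: z-score merges 667 nm fluorescence with per-spot signal-to-noise over triplicate slides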
[15] = target: Follistatin (Homo sapiens) (UniProt P19883); test: FST protein binding to printed compounds – biochemical, small-molecule microarray, 635/667 nm fluorescence, primary screen (AID 1132); conditions: 635 nm fluorescence, higher = more signal
Follistatin (Homo sapiens), sequence (P19883 whole entry, looked up): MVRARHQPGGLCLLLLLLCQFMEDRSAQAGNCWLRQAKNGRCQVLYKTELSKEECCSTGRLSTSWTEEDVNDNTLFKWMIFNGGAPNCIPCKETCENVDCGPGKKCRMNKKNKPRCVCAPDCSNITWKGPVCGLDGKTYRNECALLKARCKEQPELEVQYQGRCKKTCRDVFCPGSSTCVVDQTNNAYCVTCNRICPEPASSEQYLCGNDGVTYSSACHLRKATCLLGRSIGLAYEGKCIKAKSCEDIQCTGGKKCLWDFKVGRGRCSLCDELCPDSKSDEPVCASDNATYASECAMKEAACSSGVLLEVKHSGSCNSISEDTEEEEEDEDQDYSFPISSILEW

[16] = target: Fibroblast growth factor 2 (Homo sapiens) (UniProt P09038); test: basic fibroblast growth factor binding to printed compounds – biochemical, small-molecule microarray, 635/667 nm fluorescence, primary screen (AID 1133); conditions: FGF2, fluorescence 635/667, higher = more signal
Fibroblast growth factor 2 (Homo sapiens), sequence (P09038 whole entry, looked up): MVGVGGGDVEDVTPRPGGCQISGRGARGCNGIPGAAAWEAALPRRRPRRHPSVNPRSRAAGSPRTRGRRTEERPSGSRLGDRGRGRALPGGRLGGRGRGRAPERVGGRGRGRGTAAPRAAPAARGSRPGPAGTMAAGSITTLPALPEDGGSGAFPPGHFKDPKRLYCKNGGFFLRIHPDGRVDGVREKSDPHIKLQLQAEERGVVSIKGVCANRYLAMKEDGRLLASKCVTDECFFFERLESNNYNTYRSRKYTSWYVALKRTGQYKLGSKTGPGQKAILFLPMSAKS

[17] = JC-1 mitochondrial potential readout, lung cancer cells – cell-based, A549, JC-1 fluorescence, basal, 24 h, 100 nL, profiling panel (AID 1138); conditions: higher = more signal;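 also: A549 lung adenocarcinoma cells under basal conditions with no added stimulus; test concentration not given here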
[18] = tested on: Lefty1; test: Lefty1 protein binding to printed compounds – biochemical, small-molecule microarray, 635/667 nm fluorescence, primary screen (AID 1139); conditions: fluorescence 635/667, higher = more signal
[19] = tested on: wheat germ agglutinin (Triticum aestivum), Alexa647-labelled; test: Alexa647-WGA lectin binding to printed small molecules – biochemical, small-molecule microarray, 635/667 nm fluorescence, artefact control for SMM control-protein annotation, profiling panel (AID 1140); conditions: WGA-A647 binding, 635 nm fluorescence, higher = more signal;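 also: score merges 667 nm feature emission with signal to noise over triplicate slides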
[20] = target: Luciferin 4-monooxygenase (Photinus pyralis) (UniProt P08659); test: inhibition of purified Photinus pyralis luciferase – biochemical, luminescence, purified enzyme, 2006 set, primary screen (AID 1141); conditions: purified firefly luciferase, SteadyGlo luminescence, 30 min; higher = more signal, called active from +8 up or from −8 down;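 also: cell-free assay with purified firefly luciferase at 100 ng per well in PBS; test concentration not given here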
Luciferin 4-monooxygenase (Photinus pyralis), sequence (P08659 whole entry, looked up): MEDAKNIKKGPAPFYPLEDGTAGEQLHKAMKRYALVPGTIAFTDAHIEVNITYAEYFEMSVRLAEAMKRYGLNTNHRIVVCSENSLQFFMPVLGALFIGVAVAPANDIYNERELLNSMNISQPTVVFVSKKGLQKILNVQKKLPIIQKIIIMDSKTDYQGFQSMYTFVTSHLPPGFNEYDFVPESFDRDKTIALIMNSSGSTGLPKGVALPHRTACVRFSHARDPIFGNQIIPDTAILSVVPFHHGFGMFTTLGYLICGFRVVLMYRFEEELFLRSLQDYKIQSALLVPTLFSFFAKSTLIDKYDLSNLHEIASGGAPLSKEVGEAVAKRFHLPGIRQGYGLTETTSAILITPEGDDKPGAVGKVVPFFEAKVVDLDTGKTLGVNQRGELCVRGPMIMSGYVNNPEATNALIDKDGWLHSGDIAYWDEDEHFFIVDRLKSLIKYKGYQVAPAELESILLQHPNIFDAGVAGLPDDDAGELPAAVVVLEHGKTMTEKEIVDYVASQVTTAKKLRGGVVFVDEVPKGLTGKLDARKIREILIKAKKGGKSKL

## O=C1OCCC=C[C@H]2OC34C=CCN(c5ccc(Cl)cc5)C(=O)[C@H]3N(CCCO)C(=O)[C@@H]4C12 (stereo not given in full)
[1]
  composite z-score: -0.989
[2]
  composite Z-score: -0.118 (inactive)
[3]
  composite z-score: -0.237
[4]
  composite z-score: -0.186
[5]
  composite z-score: 0.268
[6]
  composite z-score: -0.714
[7]
  composite z-score: 0.27
[8]
  composite z-score: -1.21
[9]
  composite z-score: -0.406
[10]
  composite z-score: -0.295
[11]
  composite z-score: -0.598
[12]
  composite z-score: -1.88
[13]
  composite z-score: -0.22
[14]
  composite z-score: -0.867
[15]
  composite z-score: -0.0633
[16]
  composite z-score: -0.584
[17]
  z-score: 0.0491
[18]
  composite z-score: 0.196
[19]
  composite z-score: -0.0198
[20]
  z-score: -0.352 (inactive)

## CC1CC/C=C\[C@H]2OC34C=CCN(c5ccc6ccccc6c5)C(=O)[C@H]3N(CCO)C(=O)[C@@H]4C2C(=O)O1 (stereo not given in full)
[1]
  composite z-score: 0.653
[2]
  composite Z-score: 0.0214 (inactive)
[3]
  composite z-score: -0.19
[4]
  composite z-score: -0.0903
[5]
  composite z-score: 0.829
[6]
  composite z-score: 0.275
[7]
  composite z-score: 0.758
[8]
  composite z-score: 0.0573
[9]
  composite z-score: -0.628
[10]
  composite z-score: -1.12
[11]
  composite z-score: -0.9
[12]
  composite z-score: -0.898
[13]
  composite z-score: -0.645
[14]
  composite z-score: -0.0601
[15]
  composite z-score: -0.839
[16]
  composite z-score: -0.467
[17]
  z-score: -0.245
[18]
  composite z-score: -0.708
[19]
  composite z-score: 1.03
[20]
  z-score: 0.288 (inactive)

## O=C(CS)NCCCCCNC(=O)[C@@H]1C[C@@H]2C(=O)NCC(=O)N2[C@@H]1c1cccc(OCCO)c1
[1]
  composite z-score: 0.57
[2]
  composite Z-score: 0.498 (inactive)
[3]
  composite z-score: -0.162
[4]
  composite z-score: -0.125
[5]
  composite z-score: 0.179
[6]
  composite z-score: 1.61
[7]
  composite z-score: 0.783
[8]
  composite z-score: 0.459
[9]
  composite z-score: 0.656
[10]
  composite z-score: 0.324
[11]
  composite z-score: 3.09
[12]
  composite z-score: -0.0552
[13]
  composite z-score: 1.8
[14]
  composite z-score: 0.0984
[15]
  composite z-score: 1.25
[16]
  composite z-score: 0.817
[17]
  z-score: 1.12
[18]
  composite z-score: 0.106
[19]
  composite z-score: 0.502
[20]
  z-score: -2.27 (inactive)

## O[C@@H](Cc1ccccc1)[C@@H](/C=C/C1CC1)NCc1cccc(Cl)c1
[1]
  composite z-score: -0.0308
[2]
  composite Z-score: -0.515 (inactive)
[3]
  composite z-score: -0.272
[4]
  composite z-score: -0.146
[5]
  composite z-score: -0.397
[6]
  composite z-score: -0.266
[7]
  composite z-score: -0.273
[8]
  composite z-score: -0.53
[9]
  composite z-score: -1.11
[10]
  composite z-score: -0.509
[11]
  composite z-score: 0.183
[12]
  composite z-score: -0.431
[13]
  composite z-score: 0.314
[14]
  composite z-score: -1.7
[15]
  composite z-score: -1.4
[16]
  composite z-score: -1.99
[17]
  z-score: -0.164
[18]
  composite z-score: -0.717
[19]
  composite z-score: 0.204
[20]
  z-score: 0.585 (inactive)

## COCCCNC(=O)[C@@]1(Cc2ccccc2CN=[N+]=[N-])N=C(c2ccc(OCCCO)cc2)O[C@H]1c1ccccc1CN=[N+]=[N-]
[1]
  composite z-score: 1.02
[2]
  composite Z-score: 0.585 (inactive)
[3]
  composite z-score: 0.459
[4]
  composite z-score: -0.0438
[5]
  composite z-score: 0.594
[6]
  composite z-score: 2.58
[7]
  composite z-score: 0.574
[8]
  composite z-score: 1.29
[9]
  composite z-score: -1.13
[10]
  composite z-score: 0.972
[11]
  composite z-score: 2.03
[12]
  composite z-score: 1.19
[13]
  composite z-score: 0.125
[14]
  composite z-score: 0.922
[15]
  composite z-score: 0.63
[16]
  composite z-score: -0.263
[17]
  z-score: -0.556
[18]
  composite z-score: 0.0147
[19]
  composite z-score: 0.28
[20]
  z-score: -2.66 (inactive)

## COc1cc2c(cc1O)C(c1cccs1)N(Cc1cccc(OC(F)(F)F)c1)CC2 (stereo not given)
[1]
  composite z-score: 0.899
[2]
  composite Z-score: 0.934 (inactive)
[3]
  composite z-score: -0.128
[4]
  composite z-score: -0.148
[5]
  composite z-score: 0.78
[6]
  composite z-score: 2.6
[7]
  composite z-score: 0.336
[8]
  composite z-score: 1.15
[9]
  composite z-score: 0.375
[10]
  composite z-score: 0.127
[11]
  composite z-score: 2.17
[12]
  composite z-score: 0.733
[13]
  composite z-score: 0.758
[14]
  composite z-score: 0.173
[15]
  composite z-score: 0.457
[16]
  composite z-score: 0.252
[17]
  z-score: -0.0263
[18]
  composite z-score: -0.196
[19]
  composite z-score: 0.84
[20]
  z-score: -0.619 (inactive)

## COc1ccccc1CN1C(=O)c2ccccc2[C@@]2(Cc3ccccc3N(CCCN(C)C)C2=O)[C@@H]1c1ccc(CO)cc1
[1]
  composite z-score: -0.909
[2]
  composite Z-score: 0.027 (inactive)
[3]
  composite z-score: -0.0797
[4]
  composite z-score: 0.0687
[5]
  composite z-score: -0.271
[6]
  composite z-score: 0.5
[7]
  composite z-score: -0.0231
[8]
  composite z-score: -0.204
[9]
  composite z-score: 1.27
[10]
  composite z-score: 0.417
[11]
  composite z-score: 0.583
[12]
  composite z-score: -0.984
[13]
  composite z-score: -0.0228
[14]
  composite z-score: 0.253
[15]
  composite z-score: 1.2
[16]
  composite z-score: 0.459
[17]
  z-score: -0.202
[18]
  composite z-score: 0.647
[19]
  composite z-score: -0.331
[20]
  z-score: -0.278 (inactive)

## [N-]=[N+]=Nc1ccccc1[C@H]1OC(c2ccc(OCCCO)cc2)=N[C@@]1(Cc1ccccc1)C(=O)N1CCOCC1
[1]
  composite z-score: 1.05
[2]
  composite Z-score: 1.39 (inactive)
[3]
  composite z-score: 0.223
[4]
  composite z-score: 0.132
[5]
  composite z-score: 0.523
[6]
  composite z-score: 2.89
[7]
  composite z-score: 1.09
[8]
  composite z-score: 1.29
[9]
  composite z-score: 0.311
[10]
  composite z-score: 1.14
[11]
  composite z-score: 2.22
[12]
  composite z-score: 1.21
[13]
  composite z-score: 0.68
[14]
  composite z-score: 0.974
[15]
  composite z-score: 1.38
[16]
  composite z-score: 1.66
[17]
  z-score: -0.254
[18]
  composite z-score: 0.511
[19]
  composite z-score: 1.09
[20]
  z-score: -5.58 (inactive)
